Legend:
[1] = biological target: T1, Aspartate--tRNA(Asp/Asn) ligase (Mycobacterium tuberculosis (strain ATCC 25618 / H37Rv)) (UniProt P9WFW3); test: Assay for Asp RNA synthetase-1 from Mycobacterium tuberculosis; assay type: functional; parameters: scale not given: direction of the effect not stated beside the values; conditions: 30 µM; further: in the data most compounds retested in dose-response had high values
T1 sequence (whole entry): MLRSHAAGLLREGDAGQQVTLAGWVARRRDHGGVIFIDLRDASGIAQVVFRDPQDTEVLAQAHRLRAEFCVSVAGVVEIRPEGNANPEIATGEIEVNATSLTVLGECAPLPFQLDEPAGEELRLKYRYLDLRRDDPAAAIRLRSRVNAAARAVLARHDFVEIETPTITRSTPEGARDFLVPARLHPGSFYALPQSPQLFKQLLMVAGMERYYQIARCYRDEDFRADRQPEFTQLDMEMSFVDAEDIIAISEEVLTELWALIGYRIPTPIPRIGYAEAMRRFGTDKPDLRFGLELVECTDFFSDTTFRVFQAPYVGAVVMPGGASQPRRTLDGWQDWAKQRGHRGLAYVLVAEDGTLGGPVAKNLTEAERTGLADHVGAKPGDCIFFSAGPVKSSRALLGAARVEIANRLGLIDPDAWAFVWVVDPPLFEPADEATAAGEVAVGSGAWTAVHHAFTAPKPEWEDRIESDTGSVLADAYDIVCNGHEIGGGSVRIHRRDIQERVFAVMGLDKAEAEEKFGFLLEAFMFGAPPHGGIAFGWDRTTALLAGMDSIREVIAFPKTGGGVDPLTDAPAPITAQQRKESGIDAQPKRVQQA

[2] = biological target: Shiga toxin 2 (Escherichia coli O157:H7) (UniProt P09385+P09386); test: E. coli 0.157:H7 Shiga Toxin SOP - stx2 screening assay; assay type: functional; parameters: scale not given: direction of the effect not stated beside the values; conditions: 30 µM

Structure (SMILES)	Percent Effect [1]	Percent Effect [2]
NC(=O)CC1CCN(C(=O)CCOc2ccc(Cl)cc2)CC1	-1.03%	32.7%
O=C(c1cnoc1)N1CCC[C@]2(C[C@@H](OCc3ccccn3)CO2)C1	-4.58%	-20.4%
COc1ccc(F)cc1C(C)NC(=O)Cn1ccc(=O)n(C)c1=O (stereo not drawn)	0.602%	-12.8%
CN(Cc1ccccn1)C1COC2(CCN(Cc3cccnc3)CC2)C1 (stereo not drawn)	-2.07%	-24.6%
O=S(=O)(NCC1CCOc2ccccc2C1)N1CCOCC1 (stereo not drawn)	6.99%	-16%
CC(C)c1nnc2n1CCN(C(=O)c1ccc(-n3cnnc3)cc1)C2	-3.86%	-19.9%
CCCC(C)C(=O)NCc1cn2cc(Br)ccc2n1 (stereo not drawn)	1.41%	-63.8%
c1cnc2c(c1)cc([C@H]1CCCO1)n2CCN1CCOCC1	7.52%	12.7%
CCc1ncc2c(n1)CN(Cc1nc(-c3ccccn3)no1)CC2	0.141%	-30.2%
Cn1ccnc1CN1CCN(c2ccc(C#N)cn2)CC1	1.72%	-34.8%
Cc1ncc(CNC(=O)N(C)C2CCN(c3ccccc3)C2=O)s1 (stereo not drawn)	-3.19%	24.6%
O=S(=O)(Nc1cnn(C2CCOCC2)c1)c1c(F)cccc1F	2.52%	1.54%
CCOc1ccccc1C(CC(=O)Nc1ccc(C)cn1)NC(C)=O (stereo not drawn)	-0.122%	14.7%
Cc1cnn(CC2CCCN2C(=O)c2nccc3ccccc23)c1 (stereo not drawn)	3.06%	28%
Cc1cc(NC(=O)N(CC2CCOC2)C2CC2)no1 (stereo not drawn)	-10.9%	-2.82%
CNC(=O)CS(=O)(=O)C1CCN(S(=O)(=O)c2c(F)cccc2F)CC1	-1.03%	-5.55%
Cc1[nH]c(=O)[nH]c(=O)c1CN1CCCC(CCc2c(F)cccc2F)C1 (stereo not drawn)	0.725%	0.432%
Cc1nc(CN2C(=O)C[C@H]3[C@H]2CCN3C2CCOCC2)cs1	-3.97%	9.23%
COC(=O)c1sccc1S(=O)(=O)N1CCC(Oc2ncccc2Cl)CC1	-5.87%	4.83%
Cc1nn(C)c(C)c1NC(=O)CN1CCCC1c1noc(C2CC2)n1 (stereo not drawn)	5.58%	-27.4%
Cc1noc(NC(=O)c2ccc(Br)s2)n1	2.08%	49.8%
CCOCCOC(C)C(=O)NCc1cn2cc(Br)ccc2n1 (stereo not drawn)	1.62%	-14.8%
CC(C)c1nc(N2CC(N3CCCCC3C)C2)c2cnn(C)c2n1 (stereo not drawn)	-2.71%	-37.8%
CCOc1ccc(Cl)c(C(=O)N2CCN(CCO)CC2)n1	0.455%	15.7%
Fc1cc(CNCc2ccc3c(c2)CCO3)ccc1N1CCOCC1	-1.01%	-16.1%

Structure (SMILES)	Percent Effect [1]	Percent Effect [2]
CN1CC(=O)N(c2cccnc2)CC12CCN(C(=O)C1CCCCC1)C2 (stereo not drawn)	6.7%	-1.32%
COc1c(C2CCCN2C(=O)c2ccc3cc[nH]c3c2)c(C)nn1C (stereo not drawn)	-1.15%	3.54%
CCc1nc2n(n1)CC(NCC(=O)Nc1cc(C)on1)CC2 (stereo not drawn)	-3.4%	3.33%
CCC(C)NC(=O)Nc1ccc(CN2CCOC2=O)cc1 (stereo not drawn)	-0.167%	-47.4%
N#Cc1ccc(CNC(=O)NC2CCN(CC(F)F)CC2)cc1	-4.22%	-8.96%
O=C(NCCOc1ccc(Cl)cc1)N1CCS(=O)(=O)CC1	-4.21%	5.32%
c1cnnc(N2CCCC2CNCc2nc(C3CC3)no2)c1 (stereo not drawn)	-4.43%	5.95%
COc1ccc2nnc(CCCC(=O)NCc3cccn3C)n2n1	-1.89%	-44.7%
Cn1cc(CN2CCc3nc(-c4ccccn4)nc(O)c3C2)cn1	-5.28%	-24.6%
O=C1COc2cc(C(=O)NS(=O)(=O)c3ccccc3F)ccc2N1	-0.702%	0.482%
O=C(c1ccncc1F)N1CCN(CC2CC2)c2ncccc2C1	2.79%	-37.6%
CCS(=O)(=O)N1CCC[C@]2(C(=O)N(C)C)CN(c3ncccn3)C[C@@H]2C1	2.53%	-34.5%
COc1ccc(CN2CCC[C@@H]3CN(C(=O)c4ccco4)C[C@@H]32)cc1	5.87%	0.332%
Cc1nccn1-c1cccc(C2CCCN2S(=O)(=O)c2cn(C)cn2)n1 (stereo not drawn)	12.1%	45.9%
Cn1ccc(C(=O)N2CCN(c3cc(C#N)ccn3)CC2)cc1=O	3.75%	1.09%
CN(C)C(=O)N1C[C@H]2CCC[C@@]2(COc2ccccn2)C1	3.31%	10.3%
CNc1cncc(C2CCCN2Cc2c[nH]cn2)n1 (stereo not drawn)	7.49%	7.95%
CC(C)NC(=O)N1CCC2(COCc3cnc(-c4cccnc4)nc32)C1 (stereo not drawn)	-2.8%	2.56%
CCOc1ccc(-n2nnc(C(=O)O)c2-c2ccccn2)cc1	12%	-8.4%
Cc1nc2n(n1)CC(NCc1cc(Cl)c3c(c1)OCCCO3)CC2 (stereo not drawn)	6.55%	22.8%
Cc1cc(CNC(=O)NC(C)c2ccc(N3CCOCC3)cc2)no1 (stereo not drawn)	5.56%	-23.6%
Cc1noc(C)c1C(=O)NCC(O)c1ccc(F)cc1F (stereo not drawn)	-2.01%	20.4%
COc1cc(C)nc(N2CCN(C(=O)COCC(F)(F)F)CC2)n1	-2.06%	-20.7%
COc1cc(C(=O)N2CCCS2(=O)=O)ccc1C	-7.63%	-10.8%
Cc1cccc(-c2noc(CN3CCc4nn(C)c(=O)cc4C3)n2)c1	47.9%	-21.4%

Structure (SMILES)	Percent Effect [1]	Percent Effect [2]
CCCN(C(=O)COC)c1nc2c(s1)CCc1c-2cnn1C	-1.78%	-37.9%
CCc1cc(=O)[nH]c2nnc(SCC(=O)OC)n12	-8.74%	-6.54%
CCCc1nc(CN2CCOC(Cn3cncn3)C2)no1 (stereo not drawn)	0.917%	-23.1%
N#Cc1c(F)cccc1N1CCC(NS(=O)(=O)c2cccs2)CC1	10.6%	-25.2%
Cc1cnn(CC2CCCCN2C(=O)c2cc(Cl)c[nH]2)c1 (stereo not drawn)	1.83%	-31.9%
CNS(=O)(=O)Cc1ccc(CNc2cncc(-n3cccn3)n2)cc1	-0.637%	-15.6%
COCc1ccc(CNC(=O)C2=NN(c3ccccc3)C(=O)CN2)cc1	16.6%	-18.1%
Cc1cc(C)cc(C2(C(=O)N3CCCC(n4cncn4)C3)CC2)c1 (stereo not drawn)	0.962%	26.6%
Cc1cnn(CC2CN(CC(=O)N(C)c3nccs3)CCO2)c1 (stereo not drawn)	-6.72%	11%
Cc1noc(C(C)C)c1C(=O)NCC(c1cccc(F)c1)N(C)C (stereo not drawn)	-4.05%	8.91%
CCc1noc(C2CCN(C(=O)CCn3nc(C)cc3C)CC2)n1	8.14%	-32.8%
Cc1cccn2c(=O)cc(CN3CCCCC3Cn3cncn3)nc12 (stereo not drawn)	-0.0141%	-18.4%
O=C(NCc1cc(=O)n2c(n1)CN(CC1CCOC1)CCC2)C1CC1 (stereo not drawn)	-1%	-24.3%
COc1ccnc(N2CCN(C(=O)CN3CCCC3=O)CC2)n1	-1.88%	13.5%
Cc1nc(CN2CC3(CCN(c4ncc(F)cn4)C3)CC2=O)cs1 (stereo not drawn)	3.16%	-4.09%
CNS(=O)(=O)c1cccc(CNc2nccc(C(F)(F)F)n2)c1	3.75%	4.67%
CN(C)c1ccc(CC(=O)N[C@@H]2CCNC[C@H]2O)cc1	3.77%	1.28%
COCCCNC(=O)CCn1nc(C)c2ccccc21	-2.88%	-11.5%
CC(=O)N(Cc1noc(C)n1)C1CCN(Cc2ccccc2C#N)C1 (stereo not drawn)	2.26%	-3.66%
CC(NC(=O)NCCCOC1CCCCC1)c1nncn1C (stereo not drawn)	-3.32%	-6.91%
CN(C)C[C@H]1OC[C@@H]2CCN(S(=O)(=O)c3cccs3)C[C@@H]21	-0.29%	-8.75%
COc1cccc(C2CCCN2C(=O)c2cc3c([nH]c2=O)CCC3)c1 (stereo not drawn)	1.28%	-5.59%
Cc1nn(CC(C)C)c(N(C)C)c1CNCc1cccc2c1OCO2	1.9%	20.6%
CCCS(=O)(=O)N1CCN(c2cc(-n3nc(C)cc3C)nc(C)n2)CC1	-3.15%	-4.71%
